Drawing on PubChem BioAssay (NCATS), this text covers Potency and outcome for six compounds.

Unmarked numbers belong to inactive results. Records with an inconclusive call do not appear. Active and inactive are the calls of the source. Unless noted, calls follow the shape of the dose curve; as a rule, active = well fitted curve in the direction sought with a large enough effect; inconclusive = small, poorly fitted or top-dose-only effect, or another doubt; inactive = no such curve, though single readings can be large; an effect the other way counts as inactive or inconclusive. Bounds are passed on as bounds.

The target of test [1] is Ubiquitin carboxyl-terminal hydrolase 1 (Homo sapiens) (UniProt O94782). As to the kind of experiment: Inhibitors of USP1/UAF1: Pilot qHTS (AID 504865).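 Also: rhodamine fluorescence freed from ubiquitin-rhodamine substrate followed over time; top concentration of the series differs between compounds; nearly all actives have a fitted effect of over 35% in size.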 The gist of the method:
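In 50mM HEPES pH 7.8 containing 0.5mM EDTA, 1mM TCEP, 0.1 mg/ml BSA and 0.01% Tween-20, 1nM USP1/UAF1 is exposed to compound for 15 min, then Ub-Rho (150nM final) is added and fluorescence is read over time.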

The nature of test [2]: S16 Schwann cell PMP22 intronic element beta-lactamase assay (AID 624044; calls by dose curve; also: nearly all actives have a fitted effect of over 15% in size). Conditions: S16 rat Schwann cells, PMP22 element beta-lactamase FRET, 24 h; ratio activity, negative = inhibition: at 38.3 µM (top of the series) unless noted. The gist of the method:
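Beta-lactamase reporter under a PMP22 intronic regulatory element in stable S16 rat Schwann cells; 24 h compound exposure. 460 nm blue signal normalized between DMSO (0%) and potassium clavulanate, with 535 nm FRET tracking viability; curves classed by r2 and response.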

Test [3] concerns CP291. In words: qHTS profiling for inhibitors of Plasmodium falciparum proliferation (AID 504749). Also: nearly all actives have a fitted effect of over 60% in size. Conditions: P. falciparum in erythrocytes, SYBR Green DNA, 72 h; series mostly up to 28.7 µM. The gist of the method:
(§1)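 Fluorescence of SYBR Green-bound parasite DNA, read at 485/535 nm, served as the growth measure. Infected erythrocytes were cultured with compound 72 h; artemisinin (0.29 uM) and DMSO wells defined the normalization range.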
A general note: qHTS replaces the single test concentration by a dilution series.

Test [4] relates to CP297. The description is as above. Conditions: P. falciparum in erythrocytes, SYBR Green DNA, 72 h; series mostly up to 28.7 µM. The gist of the method:
as §1

The test system of test [5] is CP315. The test is described as above. Conditions: P. falciparum in erythrocytes, SYBR Green DNA, 72 h; series mostly up to 28.7 µM. Summed up:
as §1

Test [6] deals with ICS. The test is described as above. Conditions: P. falciparum in erythrocytes, SYBR Green DNA, 72 h; series mostly up to 28.7 µM. Summed up:
as §1

Test [7] concerns the target Tyrosyl-DNA phosphodiesterase 1 (Homo sapiens) (UniProt Q9NUW8). As to the kind of experiment: Confirmation Assay for Inhibitors of Tyrosyl-DNA Phosphodiesterase (TDP1) (AID 489007). Also: potency is read from the fitted curve at half-maximal effect; nearly all actives have a fitted effect of over 40% in size. Conditions: recombinant human TDP1 enzymatic activity, dose-response. The gist of the method:
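Loss of AlphaScreen signal reports Tdp1 cleavage of a dual-labelled DNA substrate. Conditions: 1 nM E. coli-derived enzyme, 15 nM substrate, 15 min compound preincubation, 5 min reaction, 10 min bead incubation, all at room temperature.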

Test [8] deals with Glucocorticoid receptor (Homo sapiens) (UniProt P04150). In words: GR-GFP Redistribution (AID 450;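 active = compounds whose dose series gives a full or clear partial fitted curve of increased nuclear translocation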; also: potency is read from the fitted curve at half-maximal effect). Conditions: U2OS GR-GFP nuclear translocation, laser cytometry, 2 h.
Test [9] has the same target. As to the kind of experiment: GR-EFC Redistribution (AID 451; calls by dose curve; also: potency is read from the fitted curve at half-maximal effect). Conditions: CHO-K1 GR-EFC translocation, beta-gal luminescence, 2 h. The gist of the method:
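CHO-K1 cells stably expressing nuclear-localized β-gal enzyme acceptor and GR fused C-terminally to the enzyme donor fragment; ligand-driven nuclear translocation restores β-gal by complementation. Compounds titrated up to 46 uM final, 2 h at 37 °C; luminescence read.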

Test [10] concerns the target DNA dC->dU-editing enzyme APOBEC-3G (Homo sapiens) (UniProt Q9HC16). In words: qHTS for inhibitors of Vif-A3G interactions: Validation (AID 588379). Summed up:
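Yellow fluorescence (Ex 488, Em 500-530) of Vif-coexpressing HeLa A3G-eYFP cells, scanned by Acumen cytometer, reports blocked A3G degradation. Cells plated at 700/well overnight at 37 deg C before compound addition, then a further overnight compound incubation at 37 deg C.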

For test [11], the target named is Cytochrome P450 2C9 (Homo sapiens) (UniProt P11712). As to the kind of experiment: qHTS Assay for Inhibitors and Substrates of Cytochrome P450 2C9 (AID 883). Also: potency is read from the fitted curve at half-maximal effect; nearly all actives have a fitted effect of over 60% in size. Summed up: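 A luminogenic readout tracked human CYP2C9 (10nM) converting deoxyluciferin (100uM, at KM) in 25mM KPO4 during 60 min at 37C with regenerated NADPH. Values normalized to 57uM sulphaphenazole as complete inhibition.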

Test [12] concerns the target Cytochrome P450 2C19 (Homo sapiens) (UniProt P33261). As to the kind of experiment: qHTS Assay for Inhibitors and Substrates of Cytochrome P450 2C19 (AID 899). Also: potency is read from the fitted curve at half-maximal effect; nearly all actives have a fitted effect of over 60% in size. Summed up: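 NADPH-dependent conversion of Luciferin-H EGE (10uM, at KM) by 5nM enzyme in 50mM KPO4, 60 min at 37C following 10 min compound preincubation. Stopped with luciferin detection buffer; luminescence read after 20 min.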

Test [13] can be described thus: qHTS Assay for Identification of Small Molecule Antagonists for Thrombopoietin (TPO) Signaling Pathway (AID 918). Also: potency is read from the fitted curve at half-maximal effect; nearly all actives have a fitted effect of over 60% in size. Conditions: TPO-dependent cell signaling reporter, antagonist mode. The gist of the method:
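Antagonist mode at EC50 TPO (26 pM) in IL-3-free medium; murine Ba/F3 cells with human TPO receptor and GPIIb-promoter luciferase, 24 hrs at 37 C before luminescent detection.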

Test [14] can be described thus: High Content Imaging Cell-Based qHTS for Inhibitors of the mTORC1 Signaling Pathway in MEF (Tsc2-/-, p53-/-) Cells (AID 2666).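 Also: percent of cells scored positive for phospho-rpS6 Ser235/236 immunostaining by imaging; potency is read from the fitted curve at half-maximal effect.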 Summed up:
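Inhibition of rpS6 phosphorylation is measured by immunofluorescence imaging in empty-vector Tsc2-/-, p53-/- mouse embryonic fibroblasts after 24 hrs compound exposure at 37 degree Celsius. Results are reported as % positive cells per well.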

A short description of test [15]: High Content Imaging Cell-Based qHTS for Inhibitors of the mTORC1 Signaling Pathway in MEF Cells (AID 2667). Also: potency is read from the fitted curve at half-maximal effect. The gist of the method:
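Fixed-cell imaging of phospho-S6 (Ser235/236, Alexa-488) after 24 hrs of compound treatment at 37 degree Celsius. Signal was normalized to Hoechst, and thresholds from the highest and lowest wells split cells into % active versus % non-active.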

Test [16] is described as follows: Cytometry Cell-Based qHTS for Inhibitors of the mTORC1 Signaling Pathway in MEF cells (AID 2668). Also: potency is read from the fitted curve at half-maximal effect. Summed up:
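Tsc2-/-, p53-/- MEFs re-expressing WT Tsc2; cpd 24 hrs, 37 degree Celsius; PFA fix, Alexa-488 p-rpS6 (Ser235/236) Ab 2 hrs RT, PI counterstain; Acumen 488nm scan; p-S6/PI ratio → % positive cells; PI count = viability.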

Test [17] can be described thus: qHTS for compounds that reverse cellular toxicity of Amyloid beta (A-beta) peptide in yeast: LOPAC Validation Assay (AID 720559). The gist of the method: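 Medium dispensed, compounds pinned, A-beta yeast suspension added; plates held at 30 C for 48 hr; absorbance measured at 600 nm to gauge growth; values scaled between DMSO and FeCl3/clioquinol (equimolar) controls.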

The target in test [18] is ATPase family AAA domain-containing protein 5 (Homo sapiens) (UniProt Q96QE3). In words: Validation screen for small molecules that inhibit ELG1-dependent DNA repair in human embryonic kidney (HEK293T) cells expressing luciferase-tagged ELG1 (AID 493107). Also: potency is read from the fitted curve at half-maximal effect; nearly all actives have a fitted effect of over 70% in size. Summed up: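 Compounds reducing 5-fluorouridine-driven ELG1-luciferase signal in HEK293T cells were scored; exposure lasted 16 hr at 37 °C with luminescence detected via ONE-Glo.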

The target of test [19] is Arylsulfatase A (Homo sapiens) (UniProt P15289). As to the kind of experiment: qHTS screen for enhancers of Arylsulfatase A (ASA1): LOPAC Validation Assay (AID 720538). The gist of the method:
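MLD patient fibroblasts (SV40, ASA-I179S), 1536-well; adhere 6 hrs; cpd 48h, 37 degree C, 5% CO2; pNCS 0.5mM final in lysis buffer, 14h RT; stop 1N NaOH final; fluor. Ex525/Em598.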

The target in test [20] is Phospholipid hydroperoxide glutathione peroxidase GPX4 (Homo sapiens) (UniProt P36969). In words: Primary qHTS Assay for Inhibitors of Recombinant Selenoprotein Glutathione Peroxidase 4 (GPX4) (AID 1845192). Also: nearly all actives have a fitted effect of over 65% in size. Summed up: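 qHTS, GR-coupled: GPX4 200 nM + cpd 30 min RT → GSH 1 mM, NADPH 0.5 mM, GR 100 nM → CHP 0.5 mM start; fluor 340/450 at t0 and t15 min; no-enzyme wells as control.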
Sequence of Phospholipid hydroperoxide glutathione peroxidase GPX4 (Homo sapiens) (P36969 whole entry, looked up): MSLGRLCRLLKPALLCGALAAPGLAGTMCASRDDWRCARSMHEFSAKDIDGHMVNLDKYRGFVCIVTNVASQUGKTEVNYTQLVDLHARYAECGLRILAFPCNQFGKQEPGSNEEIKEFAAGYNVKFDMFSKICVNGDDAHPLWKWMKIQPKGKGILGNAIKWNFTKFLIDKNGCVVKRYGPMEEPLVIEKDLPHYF

Sequence of Glucocorticoid receptor (Homo sapiens) (P04150 whole entry, looked up): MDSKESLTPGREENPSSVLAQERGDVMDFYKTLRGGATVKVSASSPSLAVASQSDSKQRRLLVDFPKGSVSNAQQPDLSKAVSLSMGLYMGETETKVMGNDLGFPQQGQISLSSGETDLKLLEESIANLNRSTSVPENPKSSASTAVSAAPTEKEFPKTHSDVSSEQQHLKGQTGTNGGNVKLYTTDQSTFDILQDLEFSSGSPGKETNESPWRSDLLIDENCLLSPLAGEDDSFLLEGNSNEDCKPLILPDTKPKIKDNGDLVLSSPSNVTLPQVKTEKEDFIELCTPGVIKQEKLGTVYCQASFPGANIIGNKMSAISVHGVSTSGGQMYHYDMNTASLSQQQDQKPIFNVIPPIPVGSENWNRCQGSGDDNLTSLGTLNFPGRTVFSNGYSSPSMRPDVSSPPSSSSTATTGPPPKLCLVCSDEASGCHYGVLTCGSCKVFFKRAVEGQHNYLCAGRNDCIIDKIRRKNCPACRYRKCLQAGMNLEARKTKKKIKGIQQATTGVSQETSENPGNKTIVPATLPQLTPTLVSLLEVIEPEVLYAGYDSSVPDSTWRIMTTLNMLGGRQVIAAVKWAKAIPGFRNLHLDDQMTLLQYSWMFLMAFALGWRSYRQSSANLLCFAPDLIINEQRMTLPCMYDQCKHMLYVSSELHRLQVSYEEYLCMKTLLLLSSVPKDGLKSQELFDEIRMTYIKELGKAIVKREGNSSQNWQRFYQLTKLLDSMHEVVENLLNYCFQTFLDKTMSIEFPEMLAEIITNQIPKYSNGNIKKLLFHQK
Sequence of Cytochrome P450 2C9 (Homo sapiens) (P11712 whole entry, looked up): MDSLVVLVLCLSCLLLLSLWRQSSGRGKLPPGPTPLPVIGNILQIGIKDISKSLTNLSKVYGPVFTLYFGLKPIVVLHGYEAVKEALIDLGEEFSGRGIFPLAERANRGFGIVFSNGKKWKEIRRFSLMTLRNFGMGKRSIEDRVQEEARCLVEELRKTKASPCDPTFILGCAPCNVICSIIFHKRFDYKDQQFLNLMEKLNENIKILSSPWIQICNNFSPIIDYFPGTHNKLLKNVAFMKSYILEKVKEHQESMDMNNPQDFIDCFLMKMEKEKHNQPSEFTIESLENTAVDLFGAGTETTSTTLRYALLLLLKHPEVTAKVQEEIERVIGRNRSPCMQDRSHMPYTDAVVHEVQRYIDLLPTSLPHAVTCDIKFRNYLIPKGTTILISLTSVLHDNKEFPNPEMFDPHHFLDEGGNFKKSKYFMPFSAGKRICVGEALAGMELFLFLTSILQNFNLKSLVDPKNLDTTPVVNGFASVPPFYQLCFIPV
Sequence of DNA dC->dU-editing enzyme APOBEC-3G (Homo sapiens) (Q9HC16 whole entry, looked up): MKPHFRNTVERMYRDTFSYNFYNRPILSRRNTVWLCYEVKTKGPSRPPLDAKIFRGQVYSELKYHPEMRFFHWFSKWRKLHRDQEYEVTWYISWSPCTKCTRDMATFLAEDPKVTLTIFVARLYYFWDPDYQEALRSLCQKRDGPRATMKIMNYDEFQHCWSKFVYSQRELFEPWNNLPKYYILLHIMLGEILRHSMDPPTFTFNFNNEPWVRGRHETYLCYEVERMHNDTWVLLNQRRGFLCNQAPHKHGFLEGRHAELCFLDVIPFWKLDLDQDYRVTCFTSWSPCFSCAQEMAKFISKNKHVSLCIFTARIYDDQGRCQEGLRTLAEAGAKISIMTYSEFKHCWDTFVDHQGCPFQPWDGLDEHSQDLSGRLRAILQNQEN
Sequence of ATPase family AAA domain-containing protein 5 (Homo sapiens) (Q96QE3 whole entry, looked up, the tested form may be a part): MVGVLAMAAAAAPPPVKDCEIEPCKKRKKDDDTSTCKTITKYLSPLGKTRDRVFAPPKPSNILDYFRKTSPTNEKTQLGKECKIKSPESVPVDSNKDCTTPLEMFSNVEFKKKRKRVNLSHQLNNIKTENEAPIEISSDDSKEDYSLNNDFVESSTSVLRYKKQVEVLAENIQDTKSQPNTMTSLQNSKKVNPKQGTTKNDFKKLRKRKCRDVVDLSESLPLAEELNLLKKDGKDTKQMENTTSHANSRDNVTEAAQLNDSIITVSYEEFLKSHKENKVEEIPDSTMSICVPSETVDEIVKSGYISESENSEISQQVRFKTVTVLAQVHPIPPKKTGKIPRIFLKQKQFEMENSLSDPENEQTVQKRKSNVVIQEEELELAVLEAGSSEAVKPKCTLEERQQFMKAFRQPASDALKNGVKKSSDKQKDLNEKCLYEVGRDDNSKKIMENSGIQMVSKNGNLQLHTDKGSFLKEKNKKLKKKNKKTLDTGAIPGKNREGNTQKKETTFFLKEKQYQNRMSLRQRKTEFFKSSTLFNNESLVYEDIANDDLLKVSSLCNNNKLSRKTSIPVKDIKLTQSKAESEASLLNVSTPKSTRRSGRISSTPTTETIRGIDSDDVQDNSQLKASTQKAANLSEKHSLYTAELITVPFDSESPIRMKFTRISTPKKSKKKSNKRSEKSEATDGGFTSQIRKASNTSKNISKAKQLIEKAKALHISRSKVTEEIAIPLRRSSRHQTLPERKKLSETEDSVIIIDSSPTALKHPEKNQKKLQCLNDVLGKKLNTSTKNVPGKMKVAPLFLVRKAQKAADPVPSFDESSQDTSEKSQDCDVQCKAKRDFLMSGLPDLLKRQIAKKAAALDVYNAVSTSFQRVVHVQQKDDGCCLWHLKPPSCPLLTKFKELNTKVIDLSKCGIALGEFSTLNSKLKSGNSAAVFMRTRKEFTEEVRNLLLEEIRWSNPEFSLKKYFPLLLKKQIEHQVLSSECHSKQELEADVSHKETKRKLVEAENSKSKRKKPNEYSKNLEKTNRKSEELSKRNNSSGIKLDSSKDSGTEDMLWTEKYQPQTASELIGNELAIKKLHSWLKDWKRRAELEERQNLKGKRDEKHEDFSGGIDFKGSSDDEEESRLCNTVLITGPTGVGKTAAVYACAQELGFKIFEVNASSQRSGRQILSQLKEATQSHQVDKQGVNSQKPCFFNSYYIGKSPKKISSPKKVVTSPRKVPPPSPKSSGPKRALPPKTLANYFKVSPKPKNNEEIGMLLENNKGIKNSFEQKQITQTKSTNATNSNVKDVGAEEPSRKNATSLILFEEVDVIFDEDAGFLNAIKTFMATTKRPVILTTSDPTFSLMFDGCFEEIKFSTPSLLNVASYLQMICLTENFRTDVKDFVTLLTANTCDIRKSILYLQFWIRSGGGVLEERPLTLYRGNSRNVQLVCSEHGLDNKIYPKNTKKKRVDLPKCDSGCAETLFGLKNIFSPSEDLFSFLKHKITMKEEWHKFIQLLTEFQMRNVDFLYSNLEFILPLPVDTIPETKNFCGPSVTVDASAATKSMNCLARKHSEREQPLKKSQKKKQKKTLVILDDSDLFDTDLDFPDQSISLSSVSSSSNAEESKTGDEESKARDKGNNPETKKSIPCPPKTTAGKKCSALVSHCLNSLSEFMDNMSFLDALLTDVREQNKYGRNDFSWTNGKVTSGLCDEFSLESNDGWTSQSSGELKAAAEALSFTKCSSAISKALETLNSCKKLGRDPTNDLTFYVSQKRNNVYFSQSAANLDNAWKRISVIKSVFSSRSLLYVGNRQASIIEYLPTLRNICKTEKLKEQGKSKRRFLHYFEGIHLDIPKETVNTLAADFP
Sequence of Cytochrome P450 2C19 (Homo sapiens) (P33261 whole entry, looked up): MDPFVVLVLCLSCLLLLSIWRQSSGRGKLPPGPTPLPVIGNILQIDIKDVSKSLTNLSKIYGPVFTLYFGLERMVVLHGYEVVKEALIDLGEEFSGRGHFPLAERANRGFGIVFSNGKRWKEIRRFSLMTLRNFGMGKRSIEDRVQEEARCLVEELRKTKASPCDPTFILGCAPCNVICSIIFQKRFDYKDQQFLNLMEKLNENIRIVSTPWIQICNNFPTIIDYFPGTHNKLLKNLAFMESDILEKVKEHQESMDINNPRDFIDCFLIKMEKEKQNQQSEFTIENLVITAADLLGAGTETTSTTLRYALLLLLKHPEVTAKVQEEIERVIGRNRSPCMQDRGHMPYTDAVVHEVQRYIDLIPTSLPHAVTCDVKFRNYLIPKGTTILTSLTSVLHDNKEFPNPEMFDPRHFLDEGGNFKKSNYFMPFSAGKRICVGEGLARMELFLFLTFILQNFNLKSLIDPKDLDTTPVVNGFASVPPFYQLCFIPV
Sequence of Ubiquitin carboxyl-terminal hydrolase 1 (Homo sapiens) (O94782 whole entry, looked up): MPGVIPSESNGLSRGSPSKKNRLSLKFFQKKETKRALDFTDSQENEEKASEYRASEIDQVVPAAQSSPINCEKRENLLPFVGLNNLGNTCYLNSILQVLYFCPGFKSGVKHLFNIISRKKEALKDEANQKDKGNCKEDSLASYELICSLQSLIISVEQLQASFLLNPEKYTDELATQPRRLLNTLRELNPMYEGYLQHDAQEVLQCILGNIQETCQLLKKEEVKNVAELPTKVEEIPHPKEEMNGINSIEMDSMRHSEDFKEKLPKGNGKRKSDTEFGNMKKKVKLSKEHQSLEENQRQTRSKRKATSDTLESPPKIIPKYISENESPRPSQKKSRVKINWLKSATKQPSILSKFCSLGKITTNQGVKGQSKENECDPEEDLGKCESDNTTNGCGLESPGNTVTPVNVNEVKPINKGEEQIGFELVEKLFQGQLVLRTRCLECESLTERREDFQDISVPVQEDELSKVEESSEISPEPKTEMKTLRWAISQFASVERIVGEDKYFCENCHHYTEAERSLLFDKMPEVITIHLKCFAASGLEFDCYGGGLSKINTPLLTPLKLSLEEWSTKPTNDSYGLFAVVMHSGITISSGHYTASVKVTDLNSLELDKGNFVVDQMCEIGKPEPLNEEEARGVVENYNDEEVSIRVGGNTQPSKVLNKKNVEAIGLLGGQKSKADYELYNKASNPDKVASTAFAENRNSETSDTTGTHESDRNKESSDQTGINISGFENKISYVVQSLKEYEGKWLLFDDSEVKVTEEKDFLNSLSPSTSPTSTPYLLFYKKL

With `C[C@]12CC[C@H](OS(=O)(=O)O)CC1=CCC1C2CC[C@]2(C)C(=O)CC[C@@H]12` (stereo not given in full), the Potency entry in [1], in test [2], in [3], in [4], in test [5] and in [6] was “inactive” in each case.
Take `CN1CCN2c3ccc(N)cc3CC3(C(=O)NC(=O)NC3=O)C2C1` (stereo not given): the Potency in test [7] was 14.1 µM (active).
In the case of `COc1cc2c(cc1O)C[C@H]1c3c(cc(OC)c(O)c3-2)CCN1C`, the Potency in test [8] and in test [9] was greater than 46 µM in each case. In test [10], the call was inactive.
In the case of `S=C(S)N1CCCC1`, the Potency in test [11] was 2 µM (active); in test [12], 3.98 µM (active); in test [13], 3.98 µM (active); in test [14], 2.61 µM (active); in test [15], 2.93 µM (active); in test [16], 4.65 µM (active). In addition, the result in test [17] was inactive.
With `COc1cc(OC)c(/C=C2/C(=O)Nc3ccccc32)c(OC)c1`, the Potency in test [18] was 16.4 µM (active). In addition, the result in test [19] was inactive.
Take `CN1[C@@H]2CC(O)C[C@H]1[C@@H]1O[C@@H]12` (stereo not given in full): the Potency entry in test [20] was “inactive”.
